Screening results as filed in PubChem.
NOMO-1 viab – STK33 inhibitor candidate reducing NOMO-1 cell viability. NOMO-1 AML viability, CellTiter-Glo luminescence, 72 h. AID 2330. 7.5% of 37,000 active. inhibition, % (concentration not given with the values); in the data active means inhibition above about 80%; inconclusive means no clear call, values can overlap the other calls
STK33 inh – blocks human STK33 kinase activity. Q9BYT3. ADP-Glo luminescence, MBP substrate. inhibition, % at 12.5 µM. 0.44% of 27,000 active. AID 2322; in the data active means inhibition above about 20%; inconclusive means no clear call, values can overlap the other calls
Target sequence (Q9BYT3 whole entry, looked up): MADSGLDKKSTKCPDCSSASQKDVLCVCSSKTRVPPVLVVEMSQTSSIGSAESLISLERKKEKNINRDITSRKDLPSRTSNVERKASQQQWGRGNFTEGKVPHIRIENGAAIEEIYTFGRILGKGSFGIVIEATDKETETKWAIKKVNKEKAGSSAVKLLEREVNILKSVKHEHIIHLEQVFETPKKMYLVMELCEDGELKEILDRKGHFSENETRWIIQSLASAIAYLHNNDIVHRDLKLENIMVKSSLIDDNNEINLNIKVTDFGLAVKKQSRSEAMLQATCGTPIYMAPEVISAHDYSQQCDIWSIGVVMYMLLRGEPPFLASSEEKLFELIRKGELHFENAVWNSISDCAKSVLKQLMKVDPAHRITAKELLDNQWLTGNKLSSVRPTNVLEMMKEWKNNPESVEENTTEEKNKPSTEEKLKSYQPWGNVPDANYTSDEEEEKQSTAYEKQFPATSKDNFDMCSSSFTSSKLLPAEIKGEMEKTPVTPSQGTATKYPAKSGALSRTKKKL
PD-1 reverse act – activators reversing PD-1 mediated T-cell inhibition | primary human CD4 T cells, PD-L1 beads, CellTiter-Glo 96 h | activation, % (concentration not given with the values) | AID 2316 | 29,000 tested, under 10 active; call rule not given here;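 further: 0% = median vehicle wells and 100% = positive control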
Starred values were filed as active, the others as inactive; ? = inconclusive; nt = no result shown. The full list was thinned out, with hits kept by preference.

SMILES	NOMO-1 viab	STK33 inh	PD-1 reverse act
C[C@@H]1CN([C@H](C)CO)C(=O)c2cc(NC(=O)Nc3ccc(C(F)(F)F)cc3)ccc2O[C@H]1CN(C)C(=O)Nc1ccc(C(F)(F)F)cc1	108.6*	nt	-3.8
COC(=O)c1ccc(NC(=S)NC(=O)N2CCOCC2)cc1	7.0	nt	2.1
COc1ccc(S(=O)(=O)Nc2ccc3c(c2)C(=O)N([C@H](C)CO)C[C@@H](C)[C@@H](CN(C)Cc2ccc(Cl)c(Cl)c2)O3)cc1	116.3*	nt	-1.6
CCc1ccc2oc(-c3ccc(C)c(NC(=O)COc4ccccc4)c3)nc2c1	-5.1	2.3	-0.7
C[C@H](CO)N1C[C@H](C)[C@H](CN(C)Cc2ccc(C(=O)O)cc2)Oc2ccc(NC(=O)Nc3cccc4ccccc34)cc2CC1=O	8.9	0.7	1.1
C[C@@H]1CN([C@@H](C)CO)C(=O)c2cccc(NC(=O)NC3CCCCC3)c2O[C@H]1CN(C)Cc1ccc(C(F)(F)F)cc1	92.6*	nt	-6.8
C[C@H]1CN([C@@H](C)CO)C(=O)Cc2cc(NC(=O)CCCCCC(=O)Nc3ccccc3N)ccc2O[C@@H]1CN(C)Cc1ccc(Oc2ccccc2)cc1	122.3*	nt	-0.2
COc1ccc(S(=O)(=O)Nc2ccc3c(c2)CC(=O)N([C@H](C)CO)C[C@H](C)[C@H](CN(C)Cc2ccc(Oc4ccccc4)cc2)O3)cc1	105.6*	nt	nt
CCOC(=O)c1c(NC(=O)COc2ccc(F)cc2)sc2c1CCCC2	11.8	-5.4	nt
C[C@@H]1CCCCO[C@@H](CN(C)C(=O)c2ccccc2)[C@@H](C)CN([C@H](C)CO)C(=O)c2cc(NC(=O)c3ccccc3)ccc2O1	14.8	1.0	-0.9
O=C(c1ccc(Br)cc1)c1cc2c(cc1Br)OCCCO2	20.1	nt	-0.1
COc1ccc(S(=O)(=O)Nc2ccc3c(c2)C(=O)N([C@H](C)CO)C[C@@H](C)[C@H](CN(C)Cc2ccc(Oc4ccccc4)cc2)O3)cc1	105.2*	-0.4	-0.9
COc1cccc(-c2nn(-c3ccccc3)cc2C(=O)n2nnc3ccccc32)c1	127.8*	2.2	-10.0
OC(Cn1nnc2ccccc21)Cn1c2ccc(Cl)cc2c2cc(Cl)ccc21 (stereo not drawn)	43.4	4.5	nt
C[C@@H]1CN([C@@H](C)CO)C(=O)Cc2cc(NC(=O)Nc3ccccc3)ccc2O[C@@H]1CN(C)Cc1ccc(C(F)(F)F)cc1	119.2*	-1.8	-1.6
OC(COc1ccccc1Cl)Cn1nnc2ccccc21 (stereo not drawn)	7.3	-2.6	2.8
C[C@@H]1CN([C@H](C)CO)C(=O)c2cccc(NC(=O)NC3CCCCC3)c2O[C@H]1CN(C)CC1CCCCC1	104.3*	nt	-4.7
C[C@@H]1CN([C@H](C)CO)C(=O)Cc2cc(NS(C)(=O)=O)ccc2O[C@@H]1CN(C)Cc1ccc(Cl)c(Cl)c1	23.5	0.5	-2.2
COc1ccc(-c2oc(NC(=O)Cc3ccc(OC)c(OC)c3)c(C#N)c2-c2ccc(OC)cc2)cc1	39.6	0.0	nt
CSc1cccc(NC(=O)CSc2nnnn2-c2ccccc2)c1	22.7	1.2	-0.6
CC(=O)N1N=C2c3ccccc3CCC2C1c1cccs1 (stereo not drawn)	-7.2	nt	-1.1
O=C1Nc2ccccc2-c2nc3ccccc3c(=O)n2-c2c(O)cccc21	8.1	-2.7	-0.4
CCCOc1ccc(C2C3=C(CCCC3=O)OC3=C2C(=O)CCC3)cc1OCC	38.0	nt	-0.2
Cc1ccc(S(=O)(=O)N(C)C[C@H]2Oc3ccc(NC(=O)Nc4ccc(C(F)(F)F)cc4)cc3CC(=O)N([C@@H](C)CO)C[C@H]2C)cc1	110.5*	1.6	-4.2
C[C@@H]1CN([C@H](C)CO)C(=O)c2cccc(N(C)C)c2O[C@@H]1CN(C)Cc1ccc(Cl)c(Cl)c1	18.9	nt	-1.7
SMILES	NOMO-1 viab	STK33 inh	PD-1 reverse act
C[C@@H]1CN([C@H](C)CO)C(=O)c2cc(NC(=O)Nc3ccc(C(F)(F)F)cc3)ccc2O[C@@H]1CN(C)Cc1ccc(-c2ccccc2)cc1	-11.6	nt	0.7
CCOC(=O)c1cc(NC(=O)CSc2nc3ccccc3[nH]2)ccc1Cl	100.5*	-1.2	-1.9
Nc1cc(C(F)(F)F)ccc1Oc1ccc(C2CCCCC2)cc1	113.4*	nt	-4.7
O=C1CC(c2ccccc2)Oc2ccc(Cl)cc21 (stereo not drawn)	115.0*	1.1	-6.1
COC(=O)c1ccccc1Oc1nc(NC(C)C)nc(NC(C)C)n1	24.3	-0.2	-0.2
C[C@@H]1CN([C@H](C)CO)C(=O)c2cc(NC(=O)Nc3ccc(F)cc3)ccc2O[C@H]1CN(C)Cc1ccc(Cl)c(Cl)c1	15.0	0.3	1.4
C[C@@H]1CN([C@H](C)CO)C(=O)c2cccc(NC(=O)Nc3cccc4ccccc34)c2O[C@@H]1CN(C)Cc1ccc(Cl)c(Cl)c1	62.5	nt	-2.1
C[C@H]1CN([C@@H](C)CO)C(=O)c2cc(NC(=O)NC3CCCCC3)ccc2O[C@H]1CN(C)Cc1ccc(C(=O)Nc2ccccc2N)cc1	59.4	nt	-1.9
C[C@@H]1CN([C@H](C)CO)C(=O)Cc2cc(NC(=O)CCCCCC(=O)Nc3ccccc3N)ccc2O[C@H]1CN(C)Cc1ccc(Oc2ccccc2)cc1	124.6*	nt	1.7
CSc1ccc(C(Nc2cc(C)ccn2)c2ccc3ccc(C)nc3c2O)cc1 (stereo not drawn)	39.9	3.9	nt
O=C(Nc1cc2c(ccc3ccccc32)oc1=O)c1ccccc1	14.8	nt	-0.3
Cc1noc(C)c1S(=O)(=O)Nc1cccc2c1O[C@H](CN(C)Cc1ccc(C(=O)Nc3ccccc3N)cc1)[C@H](C)CN([C@@H](C)CO)C2=O	137.2*	nt	-2.2
O=C(NCCNC(=O)c1cc2ccccc2cc1O)c1cc2ccccc2cc1O	-35.8	7.5	2.0
c1cncc(-c2nc3ccc4ccccc4c3c3c2CCCC3)c1	72.1	nt	-0.8
C[C@H]1CN([C@@H](C)CO)C(=O)c2cc(NC(=O)CCCCCC(=O)Nc3ccccc3N)ccc2O[C@H]1CN(C)Cc1ccc(-c2ccccc2)cc1	109.1*	nt	-1.6
Cn1c(SCC(N)=O)nnc1-c1cccc(Cl)c1	-1.4	2.5	1.0
COc1ccccc1NC(=O)c1c(NC(=O)c2ccco2)sc(C)c1C	44.6	1.9	nt
COc1cc(CO)c(CC(=O)NN)cc1OC	-2.8	nt	-0.4
COc1ccc(S(=O)(=O)Nc2ccc3c(c2)C(=O)N([C@H](C)CO)C[C@H](C)[C@@H](CN(C)Cc2ccccc2)O3)cc1	14.6	nt	1.8
Clc1cc(Cl)cc(Oc2nc(-c3ccccc3)ns2)c1	11.8	nt	0.3
